# Reference: ChEMBL document CHEMBL3433997, “St. Jude Leishmania screening dataset” (2016)
# Assays:
# Type in all cases: functional
# [1] = target: Solute carrier family 2, facilitated glucose transporter member 1 (Homo sapiens) (UniProt P11166); assay: ST_JUDE_LEISH: Cytotoxicity at 2uM final concentration against transgenic Leishmania Mexicana promastigotes LmGLUT1 that are glucose transport deficient and complemented with the human glucose transporter GLUT1. Activity is measured by DNA content using SYBR green in vitro
# Solute carrier family 2, facilitated glucose transporter member 1 (Homo sapiens), sequence (P11166 whole entry): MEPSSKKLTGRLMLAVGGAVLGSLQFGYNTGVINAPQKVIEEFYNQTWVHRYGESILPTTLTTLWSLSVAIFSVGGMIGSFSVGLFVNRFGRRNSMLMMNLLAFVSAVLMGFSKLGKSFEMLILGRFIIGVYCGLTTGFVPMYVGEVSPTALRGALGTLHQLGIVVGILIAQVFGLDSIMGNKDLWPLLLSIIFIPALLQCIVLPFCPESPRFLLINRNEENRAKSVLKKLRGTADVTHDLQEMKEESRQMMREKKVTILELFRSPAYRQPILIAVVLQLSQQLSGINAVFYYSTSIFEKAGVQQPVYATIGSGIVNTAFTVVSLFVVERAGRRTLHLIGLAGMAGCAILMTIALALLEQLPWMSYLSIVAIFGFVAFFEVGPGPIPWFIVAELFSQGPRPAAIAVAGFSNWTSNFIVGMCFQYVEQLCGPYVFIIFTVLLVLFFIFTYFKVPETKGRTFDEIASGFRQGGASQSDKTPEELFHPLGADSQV
# [2] = target: Hexose transporter 1 (Plasmodium falciparum) (UniProt O97467); assay: ST_JUDE_LEISH: Cytotoxicity at 2uM final concentration against transgenic Leishmania Mexicana promastigotes LmPfHT that are glucose transport deficient and complemented with the Plasmodium falciparum hexose transporter. Activity is measured by DNA content using SYBR green in vitro
# [3] = target: Glucose transporter (Leishmania mexicana) (UniProt O61059); assay: ST_JUDE_LEISH: Cytotoxicity at 2uM final concentration against transgenic Leishmania Mexicana promastigotes LmGT2 that are glucose transport deficient and complemented with the L. Mexicana glucose transporter 2. Activity is measured by DNA content using SYBR green in vitro
structure (smiles),measurement,setting,value
COc1c(C2CCN(CCCCNC(=O)c3cccc(-c4ccc(C(F)(F)F)cc4)c3)CC2)ccc2c1CCCC2,inhibition,[1],2.51%
same,inhibition,[2],1.75%
same,inhibition,[3],11.1%
O=S(=O)(NCCN1CCCC1)c1ccc(-c2cccc(CNCc3ccccc3)c2)s1,inhibition,[1],-2.31%
same,inhibition,[2],-2.12%
same,inhibition,[3],-2.89%
Cc1c2ccncc2c(C)c2c1[nH]c1cc(Cc3ccccc3)c(O)cc12,inhibition,[1],3.52%
same,inhibition,[2],4.1%
same,inhibition,[3],-3.09%
COc1ccc2nc(-c3cc(-c4ccc(NC(C)=O)cc4)cnc3N)[nH]c2c1,inhibition,[1],3.72%
same,inhibition,[2],4.61%
same,inhibition,[3],2.87%
CC1(C)CC2CC(C)(CN2C(=O)c2cc(C(C)(C)C)nn2Cc2ccccc2)C1 (stereo unspecified),inhibition,[1],7.67%
same,inhibition,[2],7.75%
same,inhibition,[3],5.94%
CCN(CC)CCCC(C)N=c1cc(C=Cc2ccccc2Cl)[nH]c2cc(Cl)ccc12 (stereo unspecified),inhibition,[1],3.06%
same,inhibition,[2],3.03%
same,inhibition,[3],1.56%
CC(=O)Nc1ccc(CN2CCC(NC(=O)c3cc(-c4ccc(N(C)C)cc4)cs3)C2)cc1 (stereo unspecified),inhibition,[1],1.62%
same,inhibition,[2],3.72%
same,inhibition,[3],4.39%
O=C(Nc1ccc(OC2CCN(Cc3ccc(F)cc3)CC2)c(Cl)c1)c1ccsc1,inhibition,[1],-1.74%
same,inhibition,[2],2.64%
same,inhibition,[3],1.51%
CC(=O)N[C@H](C(=O)Nc1ccc(-c2ccc(-c3nc4cc(C(F)(F)F)ccc4[nH]3)s2)cc1)C(C)C,inhibition,[1],5.68%
same,inhibition,[2],5.3%
same,inhibition,[3],4.22%
NC1=NC(c2ccccc2)(c2ccccc2)C(=O)N1CCCCc1ccccn1,inhibition,[1],-0.54%
same,inhibition,[2],-0.95%
same,inhibition,[3],-2.5%
CCN1CCN(c2cc(C)c3cc(NC(=O)c4cccc(OC)c4)ccc3n2)CC1,inhibition,[1],15.2%
same,inhibition,[2],15.3%
same,inhibition,[3],13.7%
CC(Cc1ccc(OCCN2CCN(c3cccc(Cl)c3)CC2)cc1)NCC(O)c1cccc(Cl)c1 (stereo unspecified),inhibition,[1],0.3%
same,inhibition,[2],0%
same,inhibition,[3],1.82%
